Many of the other results were omitted from the sample, so hits are more common in it than they were.
Dicer processing: inhibitors of human Dicer processing of pre-microRNA. cat-ELCCA pre-miR-21 Dicer processing, chemiluminescence; active compounds read high. Q9UPY3. hit rate 6% among 47,000. z-score at 25 µM; in the data active = z-score above about 3, passing the limit was not always enough;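 note: higher signal means more uncleaved substrate so more Dicer inhibition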
Target sequence (Q9UPY3 whole entry, looked up): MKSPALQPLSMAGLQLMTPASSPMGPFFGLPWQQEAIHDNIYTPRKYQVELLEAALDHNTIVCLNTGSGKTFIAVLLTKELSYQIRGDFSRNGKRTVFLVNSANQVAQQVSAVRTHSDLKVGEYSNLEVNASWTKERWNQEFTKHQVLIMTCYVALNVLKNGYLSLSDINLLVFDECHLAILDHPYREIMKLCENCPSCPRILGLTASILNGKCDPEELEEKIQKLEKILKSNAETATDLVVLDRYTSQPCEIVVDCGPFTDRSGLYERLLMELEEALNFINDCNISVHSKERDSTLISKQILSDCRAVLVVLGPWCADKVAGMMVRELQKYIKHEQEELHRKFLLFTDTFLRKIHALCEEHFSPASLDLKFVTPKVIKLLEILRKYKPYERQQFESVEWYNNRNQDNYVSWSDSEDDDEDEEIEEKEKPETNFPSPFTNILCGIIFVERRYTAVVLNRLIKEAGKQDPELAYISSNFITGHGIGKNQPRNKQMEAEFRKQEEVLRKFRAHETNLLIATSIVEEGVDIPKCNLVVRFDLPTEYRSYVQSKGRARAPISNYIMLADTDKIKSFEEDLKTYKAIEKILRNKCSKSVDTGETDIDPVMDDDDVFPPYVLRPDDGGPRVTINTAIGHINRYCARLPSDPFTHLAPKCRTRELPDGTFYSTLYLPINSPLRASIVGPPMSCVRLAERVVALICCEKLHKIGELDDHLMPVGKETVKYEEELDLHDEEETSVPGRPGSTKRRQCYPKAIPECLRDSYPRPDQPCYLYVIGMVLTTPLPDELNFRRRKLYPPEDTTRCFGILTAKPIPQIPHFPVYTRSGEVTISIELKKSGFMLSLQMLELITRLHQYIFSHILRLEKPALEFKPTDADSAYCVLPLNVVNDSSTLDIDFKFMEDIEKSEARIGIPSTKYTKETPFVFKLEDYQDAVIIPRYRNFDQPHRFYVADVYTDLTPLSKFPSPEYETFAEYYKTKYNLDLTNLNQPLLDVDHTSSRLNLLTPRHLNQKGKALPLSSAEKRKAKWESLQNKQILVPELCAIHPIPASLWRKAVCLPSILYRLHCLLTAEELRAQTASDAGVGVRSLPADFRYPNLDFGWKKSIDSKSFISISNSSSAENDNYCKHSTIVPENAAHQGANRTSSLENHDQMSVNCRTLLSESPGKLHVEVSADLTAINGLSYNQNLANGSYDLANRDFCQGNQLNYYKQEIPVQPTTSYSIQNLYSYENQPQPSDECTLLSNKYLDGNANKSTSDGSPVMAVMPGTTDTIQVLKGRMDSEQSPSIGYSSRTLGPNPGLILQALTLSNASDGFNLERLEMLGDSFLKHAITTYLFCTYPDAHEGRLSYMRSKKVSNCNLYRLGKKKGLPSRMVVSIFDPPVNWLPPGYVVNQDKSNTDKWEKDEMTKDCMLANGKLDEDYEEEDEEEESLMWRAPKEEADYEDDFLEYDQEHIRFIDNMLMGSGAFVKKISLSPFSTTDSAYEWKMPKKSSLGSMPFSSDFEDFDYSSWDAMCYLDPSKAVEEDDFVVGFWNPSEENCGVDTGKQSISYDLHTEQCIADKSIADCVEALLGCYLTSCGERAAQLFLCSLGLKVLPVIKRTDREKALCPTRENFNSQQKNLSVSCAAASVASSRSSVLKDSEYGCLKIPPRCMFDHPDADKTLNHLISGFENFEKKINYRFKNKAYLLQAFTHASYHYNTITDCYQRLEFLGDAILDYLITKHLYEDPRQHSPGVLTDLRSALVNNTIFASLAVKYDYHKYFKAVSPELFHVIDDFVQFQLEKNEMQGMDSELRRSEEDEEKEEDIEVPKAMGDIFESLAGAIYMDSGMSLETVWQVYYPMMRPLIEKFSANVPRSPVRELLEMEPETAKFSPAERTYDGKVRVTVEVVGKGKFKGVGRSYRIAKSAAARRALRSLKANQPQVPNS
Of the large screens only hits and unclear results are named; the others gave an inactive call.

Cc1cc2n(n1)C(c1ccsc1)Nc1ccccc1-2 (centres undefined)	none
Fc1ccc(N2CCN(Cc3cn[nH]c3-c3ccccc3)CC2)cc1	Dicer processing 3.5
COc1cc(C2c3c(oc4ccccc4c3=O)C(=O)N2c2ccc(C)cn2)ccc1O (centres undefined)	Dicer processing 4.3
CCOc1cc(C2C(C(=O)OCCc3ccccc3)=C(C)NC3=C2C(=O)CC(C)(C)C3)ccc1O (centres undefined)	none
O=S1(=O)CCC(S(=O)(=O)N2CCCCC2)C1 (centres undefined)	none
CCOC(=O)c1cnn(-c2ccccc2)c1NC(=O)CN1CCN(C)CC1	none
COC(=O)C1=C(C)NC2=C(C(=O)CCC2)C1c1ccc2c(c1)OCC2 (centres undefined)	none
NC(=O)c1ccc(CC(=O)c2ccc(Cl)cc2)cc1	none
N#Cc1ccc(CN2C(=O)CSC2=S)cc1	none
O=C1CSC(=Nc2cc(Cl)cc(Cl)c2)N1Cc1cccs1	none
N#Cc1cccnc1N1CCN(C(=O)Nc2ccccc2)CC1	none
CCSCCOC(=O)C1=C(C)NC2=C(C(=O)CC(C)(C)C2)C1c1coc2ccc(C)cc2c1=O (centres undefined)	none
Cc1nnc2sc(-c3ccc(Cl)c(N)c3)nn12	none
Cc1ccc2nc(C(F)(F)F)cc(N3CCN(/C=C(/C#N)S(=O)(=O)c4cccs4)CC3)c2c1	none
O=C1NC(=S)S/C1=C/c1ccc(Sc2ccc(Cl)cc2)c([N+](=O)[O-])c1	Dicer processing 5.2
O=C1C2SCCN2C(=S)N1c1ccc(Cl)cc1 (centres undefined)	none
O=S(=O)(CCc1ccncc1)c1ccc(Cl)cc1	Dicer processing 4.3
Cn1c(=O)c(/C=C/c2ccccc2)nc2ccccc21	none
CCCCOc1ccc(N2C(=O)C3CC(C)=C(C)CC3C2=O)cc1 (centres undefined)	none
Cc1cc(NC(=O)C2CCN(C(=O)OCc3ccccc3)CC2)n(C)n1	none
COc1ccc(C2C3CSc4ccccc4C3=NN2c2ccccc2)cc1 (centres undefined)	none
COc1ccc(C2N=C(N)Nc3nc4ccccc4n32)cc1OC (centres undefined)	none
CC(C)(C)c1ccc2c(c1)CN(Cc1ccccc1)CO2	none
CCCc1c(C(=O)O)nnn1-c1nonc1N	none
S=c1[nH]nc(Cn2nnc3ccccc32)o1	none
COc1ccc(C(=O)c2coc3ccc(O)cc23)cc1	Dicer processing 5.4
O=S(=O)(c1ccc(-c2ccc(S(=O)(=O)N3CCCC3)s2)s1)N1CCCC1	none
Cc1ccc(N2C(=O)SC(Nc3ccccc3C(=O)O)C2=O)cc1C (centres undefined)	none
CCOC(=O)CSC(=S)NCc1ccc(F)cc1	none
O=C1CC(CSc2nnnn2-c2ccccc2)=NN1c1nc2ccccc2[nH]1	none
CCOC(=O)c1ccc(N=C(N)SCc2ccccc2)cc1	none
CCOc1cccc(=O)c2c(C)n(-c3ccc(C)cc3)c(C)c12	none
CC(C)(C)c1ccc(-c2nc(NC(=O)CSc3nnc4ccccn34)ns2)cc1	Dicer processing 3
C=C(C)CSc1nnc2c3sc4nc(N5CCOCC5)c5c(c4c3ncn12)CC(C)(C)OC5	Dicer processing 3.2
O=C(Nc1ccc(OC(F)(F)F)cc1)Nc1cc(C(F)(F)F)ccn1	none
N/C(CS(=O)(=O)Cc1ccco1)=N\O	Dicer processing 4.5
O=c1cc(CSc2ccc(Cl)cc2)[nH]c2[nH]n(-c3ccccc3)c(=O)c12	Dicer processing 5.4
CC(C)OCC(O)Cn1c(NCc2ccco2)nc2c1c(=O)[nH]c(=O)n2C (centres undefined)	Dicer processing 3.9
COc1ccc(C2Nc3ccc(C)cc3-c3cc(C)nn32)cc1O (centres undefined)	none
O=C(Nc1ccc(Cl)cc1)N1CCOC1c1cccs1 (centres undefined)	Dicer processing 4.16
c1ccc(-c2nc3ccccc3nc2-c2ccccn2)nc1	none
Cc1[nH]n2c(=O)cc(CSc3nnnn3-c3ccccc3)nc2c1-c1ccc(Cl)cc1	none
CCOc1ccc2nc3c(nc2c1)-c1ccccc1C3=O	none
CN1CCN(C(c2ccccc2)c2ccccc2)CC1	none
COc1ccc(NC(C)=O)c(NC(=S)Nc2ccc(C)cc2C)c1	none
COc1ccc(O)c(C2=NN3C(C2)c2ccccc2OC3c2ccccc2)c1 (centres undefined)	Dicer processing 8.3
Cc1cc(C)nc(NC(=O)CN2C(=O)C3CCCCC3C2=O)n1 (centres undefined)	none
Cc1onc(-c2c(Cl)cccc2Cl)c1NC(=O)NC(=O)c1c(Cl)cccc1Cl	none
c1ccc(-n2cnc3cc(NCc4ccco4)ccc32)cc1	Dicer processing 4.7
Cc1ccc(-c2cn3ccc(C)cc3n2)cc1	none
COc1ccc(-c2ccc(=O)[nH]n2)cc1	none
CC(C)(C)c1ccc(NC(=S)Nc2ccccn2)cc1	none
CCN(CC)CCSCC(=O)Nc1c(-c2ccccc2)oc2ccccc2c1=O	none
COc1ccc(/C(O)=C2\C(=O)C(=O)N(CCN3CCNCC3)C2c2ccc(OC)cc2)cc1 (centres undefined)	none
CCCCSC1=C(C#N)C(=O)NC(c2ccccc2O)S1 (centres undefined)	none
O=C(CN1C2=NCCN2c2ccccc21)c1ccc(F)cc1	none
N#CC1=C(SCC(=O)Nc2ccc(Cl)cc2)NC(=O)CC1c1cccs1 (centres undefined)	none
CC1CCc2c(sc(NC(=O)c3ccco3)c2C(=O)O)C1 (centres undefined)	none
CCOC(=O)/C(C)=N/Nc1ccc(C)c(C)c1	none
Cc1ccc(C2CC(C(F)(F)F)n3ncc(C(=O)O)c3N2)cc1 (centres undefined)	none
COc1cc(C2Nc3c(C)cccc3-c3cc(C)nn32)ccc1O (centres undefined)	none
CC1=CC(C)(C)N(C(=O)CSc2nccc(C)n2)c2ccc(C)cc21	none
O=C(O)CCCC(=O)Nc1cccc2cccnc12	none
O=C1CCCC2=C1C(c1ccncc1)n1nc(-c3cccc(Cl)c3)nc1N2 (centres undefined)	none
CN(C)/C=C/C(=O)c1ccc(Br)s1	none
O=C(CSc1nnnn1-c1ccccc1)Nc1nsc(-c2ccc(Cl)cc2)n1	none
COc1ccc(O)c(C2=NN3C(C2)c2cccc(OC)c2OC3c2ccccc2F)c1 (centres undefined)	none
O=C(Nc1ccc(OC(=O)N(c2ccccc2)c2ccccc2)cc1)N1CCOCC1	Dicer processing 3.9
CCO/C=N\C1=C(C#N)C(c2ccc(Cl)cc2)c2ccc3ccccc3c2O1 (centres undefined)	Dicer processing 3.89
CCc1cc2c(=O)c(-c3nc(C)cs3)c(C(=O)O)oc2cc1O	none
Oc1ccccc1-c1nc2ccccc2o1	none
COC(=O)c1c(C)[nH]c(C)c1/C=N/N=C/c1c(C)[nH]c(C)c1C(=O)OC	none
CCOC(=O)/C(C#N)=C\Nc1cc(OC)c2ncccc2c1	none
COc1ccc(CN2C(=O)c3oc4ccc(Cl)cc4c(=O)c3C2c2ccc(O)c(OC)c2)cc1 (centres undefined)	none
CCc1nn2cc(C(C)(C)C)nc2s1	none
CCn1cc(C(=O)NNC(=S)Nc2ccc(Cl)cc2)c(=O)c2cc(C(F)(F)F)ccc21	none
COc1ccc(C2C3C(=O)N(c4ccccc4)C(=O)C3ON2c2ccccc2)cc1 (centres undefined)	none
COc1ccc(OC)c(NC(=O)/C=C/C(=O)O)c1	none
CCN1CCN(Cc2c(O)ccc3c(=O)c(-c4ccc(Cl)cc4)c(C(F)(F)F)oc23)CC1	none
C#CCN1C(=O)C(O)(CC(=O)c2c(C)cc(C)cc2C)c2ccccc21 (centres undefined)	Dicer processing 4.29
C#CCOc1ccc(C2C3=C(CC(C)(C)CC3=O)NC3=C2C(=O)CC(C)(C)C3)cc1	none
Cc1cc(NC(=O)c2ccc3c(c2)OCO3)no1	none
CCCCSC1=C(C#N)C(=O)NC(c2ccc(OC)cc2)S1 (centres undefined)	none
O=c1[nH]cc(O)n1-c1cccc2ncccc12	none
Cc1nn(S(=O)(=O)c2cccc(C(F)(F)F)c2)c(C)c1Sc1nccc(-c2cccnc2)n1	none
N#CCC(=O)NNC(=S)Nc1cc(C(F)(F)F)cc(C(F)(F)F)c1	none
CCOc1ccc2nc(NC(=O)c3cccs3)sc2c1	Dicer processing 4
FC(F)(F)c1cc(-c2ccccc2)no1	none
COc1cc(C2C(C(=O)OC3CCCCC3)=C(C)NC3=C2C(=O)CCC3)cc(Cl)c1O (centres undefined)	none
COCCCN=C(Nc1ccc(Br)cc1C)SC	none
